High-throughput results: PubChem, several laboratories
Compounds with a hit are over-represented: about 2.1% of the library has one in this group of screens.
IDE act: IDE (human) activation, cell-based; hit rate 0.073% among 340,000; AID 493087; P14735; HEK cells, FAbeta-B cleavage, fluorescence polarization; 0% vehicle, 100% cell-free pure enzyme wells; activation, % at 5.96 µM;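 active means activation above the mean of all tested compounds plus 3 SD, set per screening campaign, cut at about 17% in these data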
Target sequence (P14735 whole entry, looked up): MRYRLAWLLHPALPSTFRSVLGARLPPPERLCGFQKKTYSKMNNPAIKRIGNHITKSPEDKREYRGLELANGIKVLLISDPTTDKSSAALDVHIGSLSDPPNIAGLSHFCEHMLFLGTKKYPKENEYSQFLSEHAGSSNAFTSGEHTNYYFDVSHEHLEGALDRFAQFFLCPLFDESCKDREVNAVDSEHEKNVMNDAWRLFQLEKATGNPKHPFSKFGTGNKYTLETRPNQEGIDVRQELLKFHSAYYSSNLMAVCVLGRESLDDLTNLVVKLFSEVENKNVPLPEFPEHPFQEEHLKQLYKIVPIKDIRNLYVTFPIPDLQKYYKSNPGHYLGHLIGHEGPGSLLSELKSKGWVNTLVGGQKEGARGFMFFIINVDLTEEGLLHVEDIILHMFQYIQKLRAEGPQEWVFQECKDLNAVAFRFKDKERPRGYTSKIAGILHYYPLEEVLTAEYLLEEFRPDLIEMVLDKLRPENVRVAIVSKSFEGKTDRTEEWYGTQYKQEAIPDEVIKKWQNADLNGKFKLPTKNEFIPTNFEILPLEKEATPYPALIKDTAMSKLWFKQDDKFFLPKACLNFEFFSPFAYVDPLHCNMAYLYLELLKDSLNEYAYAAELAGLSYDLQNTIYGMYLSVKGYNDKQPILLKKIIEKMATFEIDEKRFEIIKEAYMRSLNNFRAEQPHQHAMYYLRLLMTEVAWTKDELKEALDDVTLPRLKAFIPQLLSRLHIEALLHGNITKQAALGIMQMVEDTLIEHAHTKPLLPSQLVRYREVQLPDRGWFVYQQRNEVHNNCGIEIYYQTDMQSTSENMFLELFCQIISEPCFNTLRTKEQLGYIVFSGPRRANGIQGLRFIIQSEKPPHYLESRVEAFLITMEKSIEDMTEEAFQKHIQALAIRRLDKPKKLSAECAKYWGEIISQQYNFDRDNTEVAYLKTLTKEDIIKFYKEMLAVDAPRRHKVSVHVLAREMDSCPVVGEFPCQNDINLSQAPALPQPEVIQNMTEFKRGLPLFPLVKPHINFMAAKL
IDE cell inh: inhibitors of human insulin-degrading enzyme in cells; P14735; HEK cells, FAbetaB cleavage, fluorescence polarization; inhibition, % at 5.59 µM; hit rate 0.41% among 320,000; AID 434962;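 active means percent inhibition above the average of all tested compounds plus 3 SD, set per screening campaign, cut at about 16% in these data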;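 further: IDE supplied by intact live HEK cells; FP after avidin binding of uncleaved biotin substrate so inhibition keeps polarization high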
Mot1-301 SUMO: blocks SUMOylation pathway, rescuing yeast Mot1-301 growth | hit rate 1% among 320,000 | growth rescue, % at 18.8 µM | S. cerevisiae Mot1-301 growth rescue, ATP luminescence, 38.5C; percent above DMSO median, 100 means doubled;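 active means every valid replicate shows activation above 250% relative to neutral control wells; inactive means the rest, any valid replicate at or below 250%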
HDAC3 inhib: blocks human histone deacetylase 3 | recombinant HDAC3, fluorogenic peptide/trypsin coupled, fluorescence | hit rate 0.15% among 320,000 | O15379 | AID 2718 | inhibition, % at 8.3 µM; in the data active means inhibition above about 26%, passing the limit was not always enough; inconclusive means no clear call, values can overlap the other calls
LANA-H2B inh: blocks KSHV LANA binding to histone H2A/H2B; cell-free LANA-H2A/H2B peptide, fluorescence polarization; Q9QR71; inhibition, % (no concentration beside the values); hit rate 0.6% among 320,000; AID 2629; in the data active means inhibition mostly above about 10%, no sharp cut-off; inactive means mostly below about 6.7%
Large screens that a line does not name were inactive.

CN(C)c1ccc(/C=C/C(O)=C2/C(=O)N(C)C3(C)CC2c2ccccc2O3)cc1 (stereo not given)	IDE cell inh 42 (no result: IDE act)
COc1ccc2c(c1)OC[C@H]1[C@H]2N2C(=O)c3cc(OC)ccc3NC(=O)[C@@]2(C)[C@H]1c1ccccc1	Mot1-301 SUMO 356
Cc1nc2scc(C)n2c(=O)c1S(=O)(=O)N1CCN(c2ccc([N+](=O)[O-])cc2)CC1	none
COC(=O)c1ccc(CSc2nc3scc(-c4cccs4)c3c(=O)[nH]2)o1	HDAC3 inhib 42
O=C(c1ccccc1F)N1CCN(S(=O)(=O)c2ccc3c(c2)OCCO3)CC1	HDAC3 inhib 31.9
O=C(COC(=O)Cc1ccc(F)cc1)NC1CCCCCC1	none (no result: IDE cell inh, Mot1-301 SUMO, HDAC3 inhib, LANA-H2B inh)
CC(C)c1onc(C(=O)NCc2ccc(F)cc2)c1[N+](=O)[O-]	Mot1-301 SUMO 286
OC(C#CCN1CCCC1)(c1ccccc1)c1cccnc1 (stereo not given)	LANA-H2B inh 27 (no result: IDE act)
CC1CN(C(=O)c2ccccc2OCc2ccc(Cl)cc2Cl)CC(C)O1 (stereo not given)	none
Cc1ccc(NC(=O)CCCC(=O)OC(C)C(=O)c2ccccc2)cc1 (stereo not given)	none
C=CC[C@@H](CC(=O)N(CCO)Cc1ccccc1)C(=O)N[C@H](COC(=O)[C@@H](CC=C)CC(=O)OC(C)(C)C)Cc1c[nH]c2ccccc12	HDAC3 inhib 50
COc1cc(NC(=O)c2ccccc2)ccc1NC(=O)c1cc2ccccc2o1	none
CCC(=O)Nc1ccc(C(=O)CN2C(=O)NC3(CCOc4ccccc43)C2=O)cc1 (stereo not given)	none
CCN(C(=O)COC(=O)CCOc1cc(C)ccc1C)c1c(N)n(Cc2ccccc2)c(=O)[nH]c1=O	none (no result: IDE cell inh, Mot1-301 SUMO, HDAC3 inhib, LANA-H2B inh)
CC1CCN(CCOc2cccc(Br)c2)CC1	none
C=CCn1c(N)cc(=O)nc1SC(CC)C(=O)Nc1ccc(C(C)=O)cc1 (stereo not given)	none
Cc1ccc2cc3c(NC(=O)CC(C)C)nn(C)c3nc2c1	none
CCOC(=O)C1=C(COC(=O)[C@H](C)NS(=O)(=O)c2ccc(NC(C)=O)cc2)NC(=O)NC1C (stereo not given in full)	none
CCOc1ccc(C2CC(c3ccccc3C)n3nc(N)nc3N2)cc1 (stereo not given)	LANA-H2B inh 33
Cc1ccc(N2C(=O)c3ccc(C(=O)O)cc3C2=O)c(C)c1	Mot1-301 SUMO 313
C#CCOCCOCCOCCNc1nc(N2CCN(C(=O)CCCCCCCCCCNC(=O)[C@H](CCCCN)n3cc(C)nn3)CC2)nc(N2CCN(C(=O)CCCCCCCCCCNC(=O)[C@@H]([C@H](C)O)n3cc(C)nn3)CC2)n1	IDE act 21
COCCNC(=O)C(c1cccs1)N(Cc1ccccc1)C(=O)Cn1nnc2ccccc21 (stereo not given)	Mot1-301 SUMO 284
CCOC(=O)C(C)On1c(-c2cccc(Cl)c2)nc2ccc([N+](=O)[O-])cc21 (stereo not given)	LANA-H2B inh 51
Cc1ccc(C(=O)OCC(=O)Nc2cc(C(C)(C)C)no2)c(C)c1	LANA-H2B inh 12
N#CC1=C(N)C(C#N)(C#N)[C@H](c2ccoc2)[C@H]2CN(Cc3ccccc3)CC=C12	LANA-H2B inh 23
CC(C)c1ccc(NCCC(=O)c2ccc(Br)cc2)cc1	Mot1-301 SUMO 324
COc1ccc(C2N3CC4(C)CN2CC(C)(C3)C4)cc1OC (stereo not given)	LANA-H2B inh 6.4
CC1CCCN(C(=O)NC2CC(=O)N(c3ccc4c(c3)OCCO4)C2)C1 (stereo not given)	none (no result: Mot1-301 SUMO)
COc1ccc(N2CCN(C(=O)CCS(=O)(=O)c3ccc(OC)cc3)CC2)cc1	none
CCN(C[C@H]1N[C@@](Cc2ccccc2)(C(=O)OC)[C@H]2C(=O)N(Cc3ccccc3)C(=O)[C@@H]12)C(=O)COc1ccccc1	LANA-H2B inh active
O=C(Nc1cccc(S(=O)(=O)NC2=NCCC2)c1)c1cc(F)c(F)c(F)c1F	none (no result: IDE cell inh, Mot1-301 SUMO, HDAC3 inhib, LANA-H2B inh)
O=C(CS(=O)(=O)c1ccc(F)cc1)N1CCN(c2ccccc2)CC1	Mot1-301 SUMO 513.9
CC1(c2ccc(OC(F)F)cc2)NC(=O)N(CC(=O)NCCC2=CCCCC2)C1=O (stereo not given)	none
CCOc1ccccc1-n1c(SCC(=O)N(C(C)C)C(C)C)nnc1-c1cccnc1	none
CCOC(=O)/C(C#N)=C/C=C1/C=CC=CN1C	none
COC(=O)Nc1ccc(S(=O)(=O)N2CCC(C(=O)NC3CCCCC3)CC2)cc1	Mot1-301 SUMO 308
Cc1cccc(-n2c(Cc3cc(=O)[nH]c(=O)[nH]3)nnc2SCC(=O)N2CCCCC2)c1	none
CC(C)(C)c1ccc(S(=O)(=O)N2CCc3nc4ccccc4c(C(=O)O)c3C2)cc1	none
COc1ccc(C(C(=O)NC2CCCCC2)N(Cc2ccco2)C(=O)c2snc(C(N)=O)c2N)cc1 (stereo not given)	none (no result: IDE cell inh, Mot1-301 SUMO, HDAC3 inhib, LANA-H2B inh)
CC(C)C(=O)Nc1nnc(CCN2CCOCC2)s1	LANA-H2B inh 18
Cc1nn(-c2ccccc2)c(N)c1C(c1ccc(C(C)C)cc1)c1c(C)nn(-c2ccccc2)c1N	Mot1-301 SUMO 409 (no result: HDAC3 inhib, LANA-H2B inh)
CCCCCCCCCCCCCCCC[N+](C)(C)CCN(Cc1ccc(OC)cc1)c1ncccn1	IDE act 17.5, HDAC3 inhib 62.7
Cc1cc(C)cc(N2C(=O)C=CC2=O)c1	none (no result: IDE cell inh, Mot1-301 SUMO, HDAC3 inhib, LANA-H2B inh)
CSc1nnc(Cc2cc(=O)[nH]c(=O)[nH]2)n1-c1cccc(C)c1	Mot1-301 SUMO 352
CCNC(=O)c1c(C)nc2ccccn12	none (no result: Mot1-301 SUMO)
Cc1nonc1CC(=O)NC1CCCc2c1cnn2-c1ccc(F)cc1F (stereo not given)	none (no result: Mot1-301 SUMO, HDAC3 inhib, LANA-H2B inh)
CS(=O)(=O)C1=NSC2=NC(=O)/C(=C\c3ccc(OC(=O)c4ccco4)cc3)C(=N)N21	HDAC3 inhib 35 (no result: IDE act)
COc1ccc(C(=O)n2ncc(C#N)c2N)cc1	none (no result: IDE cell inh, Mot1-301 SUMO, HDAC3 inhib, LANA-H2B inh)
COC(=O)C1=C(C)NC(C)=C(C(=O)OC)C1C1CC=CCC1 (stereo not given)	LANA-H2B inh 8.1
CS(=O)(=O)c1ccc(C(=O)CN2C(=O)NC3(CCCc4ccccc43)C2=O)cc1 (stereo not given)	LANA-H2B inh 17
Cc1cc(C(=O)OC(C)C(=O)N2CCc3ccccc32)ccc1[N+](=O)[O-] (stereo not given)	none (no result: HDAC3 inhib, LANA-H2B inh)
COc1ccc(C(=O)O/N=C2\CCS(=O)(=O)c3sccc32)cc1	HDAC3 inhib 52
